About 83,000 compounds went through this panel and 20% of them were active in at least one assay; those are over-represented in the sample as a whole.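 Note: values are percent growth. 100 is the growth of untreated cells, values between 100 and 0 indicate rising inhibition; between -100 and 0 indicates cell death.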 The source made the active and inactive calls. How the source made its calls: active means growth percent below 10; inactive means the rest.
These compounds were tested on SK-OV-3 ovarian (assay: NCI-60 one-dose screen, 48 h (100 = growth as untreated, 0 = no growth, -100 = all killed)). Details: 10 µM unless noted.

Row | SMILES | growth
1 | O=Cc1ccc(O)c2ncccc12 | 97.7% (inactive)
2 | CCCCOc1nc2ccccc2cc1C1CNC(=O)c2ccccc2N1 (stereo not drawn) | 14.8% (inactive)
3 | COc1ccc2occ(C3=C(c4c[nH]c5ccccc45)C(=O)N(O)C3=O)c2c1 | 88.7% (inactive)
4 | N#CC1=C(NC=O)Oc2c(ccc3ccccc23)C1c1ccccc1 (stereo not drawn) | 16.3% (inactive)
5 | Fc1c[c-]c(-c2ccccn2)c(F)c1.[CH3-].[Pt+2].c1ccc(P(C[PH+](c2ccccc2)c2ccccc2)c2ccccc2)cc1 | 9.11% (active)
6 | N=C1C(c2nc(-c3ccc(Br)cc3)cs2)=C(O)CN1CC1CCCO1 (stereo not drawn) | 113% (inactive)
7 | NS(=O)(=O)c1cnccc1Sc1ccncc1S(N)(=O)=O | 95.6% (inactive)
8 | N#Cc1c(-c2ccccn2)[nH]c(=S)[nH]c1=O | 104% (inactive)

— PubChem BioAssay (NCI)
